# Measurements reported in the supplement of paper PMC7156485.
# Values without a mark were called inactive.
# Tested on: TDF
# Experiment: H1.0 immunofluorescence intensity relative to DMSO (% of DMSO); higher = stronger H1.0 induction, active = 120 or more
# Details: concentration: 10 µM; 24 h
# Procedure, shortened: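 Cell number or H1.0 nuclear intensity appears as percent of the plate control, based on the median of replicates. Measurements came from HCC1569 and TDF cells exposed in triplicate to compounds at 10 µM for 24 h at 37 °C, then imaged in six fields per well at ×10. Positional effects were smoothed out of HCC1569 values.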
# 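Note: TDF is a line of transformed human dermal fibroblasts of mesenchymal origin.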
row,SMILES,H1.0 immunofluorescence intensity
1,COc1ccc(-c2ccc3cc(C(=O)O)ccc3c2)cc1C12CC3CC(CC(C3)C1)C2 [Adapalene],99.5
2,COc1ccc(-c2cnc3c(-c4ccsc4)cnn3c2)cc1 [VEGF Receptor 2 Kinase Inhibitor IV],89
3,Cl.O=C(O)C1CCCN(CCC=C(c2ccccc2)c2ccccc2)C1 (stereo unspecified),98.1
4,COC(=O)c1sccc1S(=O)(=O)Nc1ccc(Nc2ccccc2)cc1OC,88.2
5,CC(CN1c2ccccc2Sc2ccccc21)N(C)C.Cl (stereo unspecified),110
6,O=c1[nH]c2ccccc2n1CCN1CCN(c2cccc(C(F)(F)F)c2)CC1,95.8
7,O=C1C=C(CO)OCC1=O [5-hydroxy-2-(hydroxymethyl)-4H-pyran-4-one],92.9
8,"O=C1C(=O)C(c2ccc(O)c(O)c2)Oc2cc(O)cc(O)c21 (stereo unspecified) [2-(3,4-dihydroxyphenyl)-3,5,7-trihydroxy-4H-chromen-4-one]",103
9,O=C(O)CNC(=O)C(CS)Cc1ccccc1 (racemic) [DL-Thiorphan],93.4
10,CCN(CC)CCNC(=O)c1cc(Cl)c(N)cc1OC [Metoclopramide],97.1
11,C=C1C(=CC=C2CCCC3(C)C2CCC3C(C)CCCC(C)C)CC(O)CC1O (stereo unspecified) [Alfacalcidol],96.5
12,C=CCSC[C@H](N)C(=O)O [(2R)-3-(allylsulfanyl)-2-aminopropanoic acid],88.7
13,O=C(O)c1cc(-c2ccc(F)cc2F)ccc1O [Diflunisal],96.1
14,CCCNCC(O)COc1ccccc1C(=O)CCc1ccccc1 (stereo unspecified) [Propafenone],92.6
15,"O=C1NC(=O)C(c2ccccc2)(c2ccccc2)N1 [5,5-Diphenylhydantoin]",89.2
16,COc1cc2nc(N3CCN(C(=O)C4CCCO4)CC3)nc(N)c2cc1OC (stereo unspecified) [Terazosin],93.9

row,SMILES,H1.0 immunofluorescence intensity
1,Nc1ccc(S(=O)(=O)Nc2ccnn2-c2ccccc2)cc1 [Sulfaphenazole],89.8
2,COc1ccc2cc(C(C)C(=O)O)ccc2c1 (stereo unspecified) [Naproxen],98.1
3,COc1cc2c3cc1Oc1c(OC)c(OC)cc4c1C(Cc1ccc(OC(=O)c5ccc([N+](=O)[O-])cc5)c(c1)Oc1ccc(cc1)CC3N(C)CC2)N(C)CC4 (stereo unspecified) [E6 Berbamine],98.8
4,CC(Cc1ccc(O)c(O)c1)(NN)C(=O)O.O (stereo unspecified) [Carbidopa.H2O],99.8
5,COC(=O)C1C(O)CCC2CN3CCc4c([nH]c5ccccc45)C3CC21.Cl (stereo unspecified) [Rauwolscine],95.5
6,CC12C=CC(=O)C=C1CCC1C2C(=O)CC2(C)C1CCC2(O)C(=O)CO (stereo unspecified) [Prednisone],86.2
7,O=c1[nH]c(=O)c2nc3ccccc3nc2[nH]1 [Alloxazine],101
8,CCCCCCCCCCCCCCCC(=O)OCC(COP(=O)(O)O)OC(=O)CCCCCCCCCCCCCCC (stereo unspecified) [Dipalmitoylphosphatidic acid],89.8
9,C=C1CC2C3C=C(C)C4=CC(=O)CCC4(C)C3CCC2(C)C1(OC(C)=O)C(C)=O (stereo unspecified) [Melengestrol Acetate],94.3
10,CCCCCCC=CCCCCCCCCCC(=O)O [11(Z)-Octadecenoic acid],112
11,CN(C)CCCN1c2ccccc2Sc2ccccc21.Cl [Promazine hydrochloride],118
12,CC(C)C1NC(=O)C(CCCCN)NC(=O)C(Cc2c[nH]c3ccccc23)NC(=O)C(Cc2ccc(O)cc2)NC(=O)C(C)N(C)C(=O)C(Cc2ccccc2)NC1=O (stereo unspecified) [Seglitide],102
13,COc1cc2c(cc1OC)C(c1ccccc1)CN(C)CC2.O=C(O)C=CC(=O)O (stereo unspecified),94.3
14,O=C(NOCC1CC1)c1ccc(F)c(F)c1Nc1ccc(I)cc1Cl,93.3
15,Cl.N[C@@H](CCC(=O)O)C(=O)O [L-Glutamic acid hydrochloride],90.1
